Reference: article PMC11062922 (Nature Chemical Biology, 2023)

System: MAP2K1
Design: species or system human, MV4-11 + K-562 + COLO205 + SK-N-BE2 + OVCAR-8
Conditions: read-out: apparent Kd; compound concentrations:100 nM and 1000 nM (sheet 'Samples'); n = 1

Structure (SMILES) | potency estimated from few doses [nM]
CCOc1cc(N2CCC(O)CC2)ccc1Nc1ncc2c(n1)N(C)c1ccccc1C(=O)N2C [XMD8-92] | 1780
Cc1c(Cn2c(C)nn3c(=O)cc(N4CCOC(C)C4)nc23)cccc1C(F)(F)F (centres unmarked) [GSK2344444A] | 2250
O=C1NC(=O)C(c2ccc(Cl)cc2)=C1Nc1cccc(Cl)c1 [SB-317651] | 1860

System: MAPK10
Design: species or system human, MV4-11 + K-562 + COLO205 + SK-N-BE2 + OVCAR-8
Conditions: read-out: apparent Kd; compound concentrations:100 nM and 1000 nM (sheet 'Samples'); n = 1

Structure (SMILES) | potency estimated from few doses [nM]
CS(=O)(=O)CCCn1c(=O)c(Oc2ccc(F)cc2F)cc2cnc(NC3CCOCC3)nc21 [RO5033700-000] | 93.9
N#CCn1c(=O)c(Oc2ccc(F)cc2F)cc2cnc(NC3CCOCC3)nc21 [RO5040027-000] | 45.1
Cl.Cn1c(=O)c(Oc2ccccc2F)cc2cnc(NC3CCOCC3)nc21 [RO3304805-001] | 1050
CC(C)Nc1ncc2cc(Oc3ccc(F)cc3F)c(=O)n(C)c2n1.Cl [RO3309180-001] | 68.5
O=c1[nH]c2nc(NC3CCOCC3)ncc2cc1Oc1ccc(F)cc1F [RO3310867-000] | 150

System: MAPK11
Design: species or system human, MV4-11 + K-562 + COLO205 + SK-N-BE2 + OVCAR-8
Conditions: read-out: apparent Kd; compound concentrations: 100 nM and 1000 nM (sheet 'Samples'), CATDS: 1; n = 1

Structure (SMILES) | potency estimated from few doses [nM]
Nc1c(C(=O)c2cccc(OCCN3CCOCC3)c2)cnn1-c1ccc(F)cc1 [RO5301104-000] | 701
Nc1c(C(=O)c2cccc(OC[C@H](O)CO)c2)cnn1-c1ccc(F)cc1 [RO3201196-000] | 697
Nc1c(C(=O)c2cccc(C#CCO)c2)cnn1-c1ccc(F)cc1 [RO1153836-000] | 591
CN1CCN(CCc2cccc(C(=O)c3cnn(-c4ccc(F)cc4)c3N)c2)CC1.Cl [RO1160347-001] | 1330

Same assay, conditions: read-out: apparent Kd; compound concentrations:100 nM and 1000 nM (sheet 'Samples'); n = 1

Structure (SMILES) | potency estimated from few doses [nM]
CS(=O)(=O)CCCn1c(=O)c(Oc2ccc(F)cc2F)cc2cnc(NC3CCOCC3)nc21 [RO5033700-000] | 630
N#CCn1c(=O)c(Oc2ccc(F)cc2F)cc2cnc(NC3CCOCC3)nc21 [RO5040027-000] | 146
COCCNC(=O)c1ccc(-c2cc(C(=O)NC3CC3)cc(F)c2C)cc1 [GW868318X] | 108
O=C(Nc1n[nH]c2nc(-c3ccccc3)c(Cl)cc12)C1CC1 [SB-734909] | 1940
Cl.Cn1c(=O)c(Oc2ccc(F)cc2F)cc2cnc(N[C@H]3CC[C@H](O)CC3)nc21 [RO3305413-001] | 806
CC(C)Nc1ncc2cc(Oc3ccc(F)cc3F)c(=O)n(C)c2n1.Cl [RO3309180-001] | 439
O=c1[nH]c2nc(NC3CCOCC3)ncc2cc1Oc1ccc(F)cc1F [RO3310867-000] | 655
Cc1ccc(NC(=O)c2ccnc(N3CCCCC3)c2)cc1-c1ccc(C(=O)NCC2CC2)cc1 [GW775610X] | 309
